# Measured values as given in PubChem BioAssay.
# Calls of active or inactive are those of the source.
# Assays:
# [1] = system: PRMT1 (protein arginine N-methyltransferase 1); experiment: small molecules binding arginine methyltransferase PRMT1 – biochemical, small-molecule microarray, 635 nm fluorescence, primary screen (AID 1088); details: higher = more signal;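 note: binding of Prmt1 protein to compounds spotted on small-molecule microarray slides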
# [2] = growth effects on S. cerevisiae YJM789 – YJM789 clinical isolate, OD600, 24 h, basal, primary screen (AID 1089); details: higher = more signal, called active from +8 up or from −8 down;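 note: growth of clinical yeast isolate S. cerevisiae YJM 789 seeded 1000 cells per well; test concentration not given here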
# [3] = S. pombe growth modifiers, basal conditions – strain 972, OD600, 24 h, no modulator, primary screen (AID 1090);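 note: basal condition with compound alone and no growth modifier present; test concentration not given here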; details: S. pombe 972 growth, higher = more signal, called active from +8 up or from −8 down
# [4] = budding yeast growth modifiers under rapamycin – strain BY4716, OD600, 96 h, primary screen (AID 1091); note: test concentration not given here; details: S. cerevisiae BY4716 + rapamycin, higher = more signal, called active from +8 up or from −8 down
# [5] = target: Torsin-1A-interacting protein 2 (Homo sapiens) (UniProt Q8NFQ8); experiment: small molecules binding lysate-expressed LULL1 – cell lysate, human LULL1 lysate, 635/667 nm fluorescence, primary screen (AID 1092); details: small-molecule microarray, hLULL1 lysate binding, 635 nm fluorescence; higher = more signal;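 note: probe is lysate of COS7 cells overexpressing human LULL1; score merges per-feature 667 nm fluorescence with signal-to-noise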
# [6] = optical density change of DRC41 E. coli – strain DRC41, OD650, 24 h, E. coli filamentation project, primary screen (AID 1093);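 note: MC1000 strain lacking acrAB efflux and sulA so SOS filamentation is blocked; test concentration not given here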; details: E. coli DRC41 growth, higher = more signal, called active from +8 up or from −8 down
# [7] = probe aLefty2 binding to arrayed compounds – biochemical, biotinylated probe, 635/667 nm fluorescence, primary screen (AID 1094); details: small-molecule microarray, higher = more signal;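 note: score merges spot fluorescence near 667 nm with spot signal-to-noise ratio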
# [8] = system: Noggin (protein binding on small-molecule microarray); experiment: small molecules binding Noggin protein – biochemical, 635/667 nm fluorescence, primary screen (AID 1095); details: 635 nm fluorescence, higher = more signal;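 note: score merges 667 nm feature fluorescence with signal to noise over triplicate slides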
# [9] = target: Neurogenic locus notch homolog protein 3 (Homo sapiens) (UniProt Q9UM47); experiment: small molecules binding NOTCH3 protein – biochemical, 635/667 nm fluorescence, primary screen (AID 1096); details: small-molecule microarray, 635 nm fluorescence, higher = more signal
# [10] = probe aEGFR binding to arrayed compounds – biochemical, biotinylated probe, 635/667 nm fluorescence, primary screen (AID 1097); details: small-molecule microarray, higher = more signal;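 note: probe is a biotinylated anti-EGFR antibody binding compounds printed on slides; score combines fluorescence near 667 nm and signal to noise of each spot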
# [11] = system: Plasmodium falciparum Sir2 (PF13_0152, Sir2A); experiment: Plasmodium falciparum Sir2A binding compounds – biochemical, small-molecule microarray, 635 nm fluorescence, primary screen (AID 1098); details: fluorescence 635 nm, higher = more signal;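 note: score merges spot fluorescence intensity with its signal-to-noise ratio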
# [12] = probe aDKK1 binding to arrayed compounds – biochemical, biotinylated probe, 635/667 nm fluorescence, primary screen (AID 1099); details: small-molecule microarray, higher = more signal;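 note: score merges 667nm spot fluorescence with signal to noise across triplicate slides; reference of the scale not given here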
# [13] = probe aCHRDL2 binding to arrayed compounds – biochemical, biotinylated probe, 635/667 nm fluorescence, primary screen (AID 1100); details: small-molecule microarray, higher = more signal
# [14] = change in splice reporter luminescence, either direction, cell-based, HEK293, spliceosome inhibition project, primary screen (AID 1101); details: HEK293 splicing luciferase reporter, 24 h, higher = more signal, called active from +8 up or from −8 down;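 note: HEK293 cells carrying a splicing-competent luciferase reporter gene; test concentration not given here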
# [15] = target: Fibroblast growth factor 10 (Homo sapiens) (UniProt O15520); experiment: compounds binding fibroblast growth factor 10 – biochemical, small-molecule microarray, 635 nm fluorescence, primary screen (AID 1102); details: FGF10 binding, fluorescence 635 nm, higher = more signal
# [16] = system: glycogen synthase kinase-3 (GSK3A per assay name; protocol says GSK3B); experiment: compounds binding glycogen synthase kinase-3 – biochemical, small-molecule microarray, 635 nm fluorescence, GSK3A, primary screen (AID 1103); details: fluorescence 635 nm, higher = more signal; note: the record names both GSK3A and GSK3B
# [17] = target: Epidermal growth factor receptor (Homo sapiens) (UniProt P00533); experiment: compounds binding epidermal growth factor receptor – biochemical, small-molecule microarray, 635 nm fluorescence, primary screen (AID 1104); details: EGFR binding, higher = more signal;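 note: score merges 667 nm emission intensity with spot signal to noise over triplicate slides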
# [18] = target: Follistatin-related protein 3 (Homo sapiens) (UniProt O95633); experiment: compounds binding follistatin-related protein 3 – biochemical, small-molecule microarray, 635 nm fluorescence, primary screen (AID 1105); details: FSTL3 binding, higher = more signal;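 note: score merges emission near 667 nm and signal to noise per printed spot across three slides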
# [19] = target: Dickkopf-related protein 1 (Homo sapiens) (UniProt O94907); experiment: small molecules binding DKK1 protein – biochemical, small-molecule microarray, 635 nm fluorescence scan, primary screen (AID 1106); details: higher = more signal;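 note: score merges emission near 667 nm with signal to noise over three replicate slides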
# [20] = system: Inhibin beta A chain (activin A); experiment: small molecules binding activin A – biochemical, small-molecule microarray, 635 nm fluorescence scan, primary screen (AID 1107); details: INHBA, higher = more signal;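 note: mouse activin A protein probed at 4.33 µg/mL on printed slides; score merges bound-protein fluorescence near 667 nm with spot signal-to-noise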
# Chain of Epidermal growth factor receptor (Homo sapiens) (P00533 whole entry, looked up): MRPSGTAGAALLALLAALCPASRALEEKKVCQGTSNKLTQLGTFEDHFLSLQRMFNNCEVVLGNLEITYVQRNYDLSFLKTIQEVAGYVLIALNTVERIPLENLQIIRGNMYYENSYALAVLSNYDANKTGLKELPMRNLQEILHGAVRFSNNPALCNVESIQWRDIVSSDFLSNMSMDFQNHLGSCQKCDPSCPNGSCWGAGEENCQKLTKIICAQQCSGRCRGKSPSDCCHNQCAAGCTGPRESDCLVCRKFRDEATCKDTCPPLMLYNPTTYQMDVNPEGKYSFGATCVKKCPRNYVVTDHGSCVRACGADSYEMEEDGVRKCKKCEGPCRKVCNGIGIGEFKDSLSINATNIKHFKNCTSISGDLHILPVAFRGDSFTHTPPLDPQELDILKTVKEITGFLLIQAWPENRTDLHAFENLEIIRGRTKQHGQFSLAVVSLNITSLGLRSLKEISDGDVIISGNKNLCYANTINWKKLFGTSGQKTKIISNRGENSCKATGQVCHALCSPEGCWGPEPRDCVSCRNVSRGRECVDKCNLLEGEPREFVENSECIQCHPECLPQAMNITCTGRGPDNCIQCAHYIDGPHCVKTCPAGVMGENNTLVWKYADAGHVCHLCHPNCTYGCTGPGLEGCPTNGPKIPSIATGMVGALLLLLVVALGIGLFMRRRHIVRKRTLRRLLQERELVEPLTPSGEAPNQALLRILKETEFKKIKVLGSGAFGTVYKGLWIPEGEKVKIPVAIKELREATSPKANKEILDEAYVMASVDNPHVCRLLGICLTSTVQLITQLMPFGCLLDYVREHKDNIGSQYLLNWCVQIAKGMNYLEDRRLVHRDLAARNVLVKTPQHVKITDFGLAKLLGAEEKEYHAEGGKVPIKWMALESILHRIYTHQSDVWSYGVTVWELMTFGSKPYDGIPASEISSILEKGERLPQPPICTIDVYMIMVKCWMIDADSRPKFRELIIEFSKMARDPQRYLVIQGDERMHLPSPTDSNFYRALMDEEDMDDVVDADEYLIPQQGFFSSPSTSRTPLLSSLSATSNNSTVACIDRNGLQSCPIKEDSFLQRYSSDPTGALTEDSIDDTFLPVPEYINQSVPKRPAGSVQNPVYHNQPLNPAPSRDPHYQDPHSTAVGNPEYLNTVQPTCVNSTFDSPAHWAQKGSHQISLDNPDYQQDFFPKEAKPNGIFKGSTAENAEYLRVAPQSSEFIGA
# Chain of Neurogenic locus notch homolog protein 3 (Homo sapiens) (Q9UM47 whole entry, looked up): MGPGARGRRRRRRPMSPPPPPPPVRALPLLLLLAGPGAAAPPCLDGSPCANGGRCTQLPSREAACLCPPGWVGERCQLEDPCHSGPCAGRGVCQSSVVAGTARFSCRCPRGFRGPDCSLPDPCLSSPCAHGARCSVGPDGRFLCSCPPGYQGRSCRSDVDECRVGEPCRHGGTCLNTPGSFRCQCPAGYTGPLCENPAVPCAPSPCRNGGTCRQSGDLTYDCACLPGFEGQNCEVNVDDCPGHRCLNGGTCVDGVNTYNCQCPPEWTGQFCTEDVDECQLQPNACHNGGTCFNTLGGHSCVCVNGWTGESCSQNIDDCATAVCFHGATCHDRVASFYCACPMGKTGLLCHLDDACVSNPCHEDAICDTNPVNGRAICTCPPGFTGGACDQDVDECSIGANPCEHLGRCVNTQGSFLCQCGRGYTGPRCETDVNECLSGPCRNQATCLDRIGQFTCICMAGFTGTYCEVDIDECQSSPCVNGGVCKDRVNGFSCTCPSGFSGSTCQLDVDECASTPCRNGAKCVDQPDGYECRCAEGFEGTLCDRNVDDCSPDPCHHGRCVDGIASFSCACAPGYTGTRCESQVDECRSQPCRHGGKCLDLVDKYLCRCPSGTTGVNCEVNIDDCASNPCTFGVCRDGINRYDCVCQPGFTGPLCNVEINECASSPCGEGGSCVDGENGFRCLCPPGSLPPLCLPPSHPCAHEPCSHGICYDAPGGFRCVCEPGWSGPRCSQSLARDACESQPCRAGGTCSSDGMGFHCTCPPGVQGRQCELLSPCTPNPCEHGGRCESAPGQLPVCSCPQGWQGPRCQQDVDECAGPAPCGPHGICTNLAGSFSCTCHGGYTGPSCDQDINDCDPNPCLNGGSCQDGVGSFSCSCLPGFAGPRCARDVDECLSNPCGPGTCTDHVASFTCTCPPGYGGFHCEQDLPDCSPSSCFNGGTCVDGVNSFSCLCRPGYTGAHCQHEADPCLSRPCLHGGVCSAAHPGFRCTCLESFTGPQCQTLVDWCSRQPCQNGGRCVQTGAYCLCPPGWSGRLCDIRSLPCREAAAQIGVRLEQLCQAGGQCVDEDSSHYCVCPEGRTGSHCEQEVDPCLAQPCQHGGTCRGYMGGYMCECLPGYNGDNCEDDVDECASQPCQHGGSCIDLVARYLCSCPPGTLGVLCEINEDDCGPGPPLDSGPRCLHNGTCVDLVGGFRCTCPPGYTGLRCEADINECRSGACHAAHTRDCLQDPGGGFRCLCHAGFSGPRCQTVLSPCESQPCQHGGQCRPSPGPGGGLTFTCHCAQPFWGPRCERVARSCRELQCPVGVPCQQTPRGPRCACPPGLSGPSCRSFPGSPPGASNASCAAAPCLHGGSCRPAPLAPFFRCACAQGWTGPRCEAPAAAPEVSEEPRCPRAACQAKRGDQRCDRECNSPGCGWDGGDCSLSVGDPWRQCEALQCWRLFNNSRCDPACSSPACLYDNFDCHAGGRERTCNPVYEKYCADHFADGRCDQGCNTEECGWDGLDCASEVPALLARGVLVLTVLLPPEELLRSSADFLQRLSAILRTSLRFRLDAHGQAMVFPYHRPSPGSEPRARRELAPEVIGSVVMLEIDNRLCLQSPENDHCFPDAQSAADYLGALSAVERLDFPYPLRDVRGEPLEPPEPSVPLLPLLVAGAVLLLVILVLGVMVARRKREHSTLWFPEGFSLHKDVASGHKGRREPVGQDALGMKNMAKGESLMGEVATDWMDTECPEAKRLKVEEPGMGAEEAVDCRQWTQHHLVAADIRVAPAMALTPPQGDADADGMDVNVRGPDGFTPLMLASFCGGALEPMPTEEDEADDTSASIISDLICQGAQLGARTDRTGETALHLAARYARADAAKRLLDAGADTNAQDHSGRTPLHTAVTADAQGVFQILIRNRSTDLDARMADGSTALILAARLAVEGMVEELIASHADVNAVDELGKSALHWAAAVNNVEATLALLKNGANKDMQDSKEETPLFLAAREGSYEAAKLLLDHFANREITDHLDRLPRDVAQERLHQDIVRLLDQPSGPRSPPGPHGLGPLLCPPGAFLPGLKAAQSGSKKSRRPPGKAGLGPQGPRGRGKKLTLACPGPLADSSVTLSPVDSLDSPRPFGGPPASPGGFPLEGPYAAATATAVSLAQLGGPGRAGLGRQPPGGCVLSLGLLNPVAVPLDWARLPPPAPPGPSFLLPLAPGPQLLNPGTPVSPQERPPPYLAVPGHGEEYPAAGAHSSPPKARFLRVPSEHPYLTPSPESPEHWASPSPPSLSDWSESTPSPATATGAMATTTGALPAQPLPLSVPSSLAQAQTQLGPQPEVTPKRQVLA
# Chain of Dickkopf-related protein 1 (Homo sapiens) (O94907 whole entry, looked up): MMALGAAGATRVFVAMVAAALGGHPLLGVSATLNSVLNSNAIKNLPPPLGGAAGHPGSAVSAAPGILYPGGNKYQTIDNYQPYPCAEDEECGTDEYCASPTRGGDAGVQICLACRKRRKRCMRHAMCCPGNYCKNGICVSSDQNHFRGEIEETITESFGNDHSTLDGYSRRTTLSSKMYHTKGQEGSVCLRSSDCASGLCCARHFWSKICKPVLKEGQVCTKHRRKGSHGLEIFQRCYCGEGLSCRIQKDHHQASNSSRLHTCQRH
# Chain of Torsin-1A-interacting protein 2 (Homo sapiens) (Q8NFQ8 whole entry, looked up): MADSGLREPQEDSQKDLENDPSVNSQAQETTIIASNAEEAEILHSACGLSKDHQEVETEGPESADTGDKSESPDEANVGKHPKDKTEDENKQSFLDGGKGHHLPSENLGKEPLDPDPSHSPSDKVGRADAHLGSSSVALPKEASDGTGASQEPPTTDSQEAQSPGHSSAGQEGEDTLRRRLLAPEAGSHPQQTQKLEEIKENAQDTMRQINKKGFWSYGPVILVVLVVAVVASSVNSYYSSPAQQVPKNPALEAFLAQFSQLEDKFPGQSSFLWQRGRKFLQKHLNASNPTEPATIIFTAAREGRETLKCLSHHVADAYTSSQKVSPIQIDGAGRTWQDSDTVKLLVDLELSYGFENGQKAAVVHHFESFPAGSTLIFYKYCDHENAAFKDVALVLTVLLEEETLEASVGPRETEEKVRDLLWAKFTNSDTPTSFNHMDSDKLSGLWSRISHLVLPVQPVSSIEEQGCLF
# Chain of Follistatin-related protein 3 (Homo sapiens) (O95633 whole entry, looked up): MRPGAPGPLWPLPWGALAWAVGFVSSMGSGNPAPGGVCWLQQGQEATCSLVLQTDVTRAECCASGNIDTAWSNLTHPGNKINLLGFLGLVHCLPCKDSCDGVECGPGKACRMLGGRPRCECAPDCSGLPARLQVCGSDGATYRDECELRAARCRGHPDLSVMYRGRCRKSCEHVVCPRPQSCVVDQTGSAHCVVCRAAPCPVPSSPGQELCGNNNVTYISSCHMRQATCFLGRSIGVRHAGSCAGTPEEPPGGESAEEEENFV
# Chain of Fibroblast growth factor 10 (Homo sapiens) (O15520 whole entry, looked up): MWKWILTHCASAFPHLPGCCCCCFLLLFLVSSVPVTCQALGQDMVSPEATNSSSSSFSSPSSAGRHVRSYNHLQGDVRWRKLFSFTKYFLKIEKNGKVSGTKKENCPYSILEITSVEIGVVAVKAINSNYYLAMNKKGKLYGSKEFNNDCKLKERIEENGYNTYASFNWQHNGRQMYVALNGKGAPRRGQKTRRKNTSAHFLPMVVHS
SMILES,composite z-score [1],z-score [2],z-score [3],z-score [4],composite z-score [5],z-score [6],composite z-score [7],composite z-score [8],composite z-score [9],composite z-score [10],composite z-score [11],composite z-score [12],composite z-score [13],z-score [14],composite z-score [15],composite z-score [16],composite z-score [17],composite z-score [18],composite z-score [19],composite z-score [20]
C=C(/C(=C/C[C@H](OC(=O)c1ccncc1)c1ccc(OCCO)cc1)c1cc(C(=O)OC)ccc1OC)C(C)C,1.03,0.236 (inactive),-1.26 (inactive),-0.359 (inactive),1.73,1.09 (inactive),-0.072,0.609,0.381,0.122,0.569,0.031,0.244,-0.821 (inactive),1.42,-0.534,-0.114,0.487,0.178,1.13
CCOC(=O)C[C@H]1[C@H](OC(=O)c2ccc(C(=O)c3ccccc3)cc2)[C@@H](NC(=O)Cc2ccc(OC)cc2)c2cc(OCCCO)ccc2N1C(=O)c1ccc2ccccc2n1,0.794,0.328 (inactive),-0.22 (inactive),0.605 (inactive),1.6,0.213 (inactive),0.0768,0.666,1.16,0.0182,0.31,0.05,0.161,0.409 (inactive),0.526,0.392,0.208,0.811,0.0905,0.468
CCCCN1CC=CC23O[C@@H]4C=CCOC(=O)[C@@H]4[C@H]2C(=O)N(CCCCCCO)[C@@H]3C1=O (stereo not given in full),-0.598,-0.992 (inactive),-0.053 (inactive),-0.362 (inactive),1.57,-0.44 (inactive),-0.0665,-1.84,-0.61,-0.244,1.77,0.159,0.552,0.381 (inactive),-0.988,-1,-1.5,-1.38,-1.28,0.65
CN1C(=O)C2C=CC(C(O)c3c(F)cccc3Cl)N(NC(=O)OC(C)(C)C)C2C1=O (stereo not given),1.3,-0.143 (inactive),0.415 (inactive),0.635 (inactive),3.45,-0.597 (inactive),0.18,-0.388,0.686,0.0675,1.39,0.868,1.09,1.7 (inactive),0.458,0.891,0.307,0.649,-0.438,0.449
CCOC(=O)C1=CCC(c2ccc(F)cc2)N(S(=O)(=O)c2ccc(C)cc2)C1 (stereo not given),0.249,0.265 (inactive),0.639 (inactive),1.68 (inactive),0.799,-0.704 (inactive),-0.0396,-0.0456,0.284,-0.0839,0.12,0.582,0.291,0.0136 (inactive),-0.0564,0.265,0.192,0.249,0.127,1.01
CC(c1ccccc1)C(O)C1C=CC2C(=O)N(C)C(=O)C2N1NC(=O)OC(C)(C)C (stereo not given),1.39,0.476 (inactive),0.0391 (inactive),0.299 (inactive),3.43,0.0596 (inactive),0.12,0.01,1.05,-0.0859,1.16,0.354,0.488,1.18 (inactive),1.02,1.28,0.469,0.907,0.237,0.633
O=C(CS)NCCCCCNC(=O)[C@@H]1C[C@@H]2C(=O)NCC(=O)N2[C@@H]1c1cccc(OCCO)c1,0.701,-5.72 (inactive),-0.31 (inactive),-0.485 (inactive),2.92,2.71 (inactive),-0.0823,0.271,0.328,-0.0466,1.17,0.0565,0.21,-1.82 (inactive),0.18,0.0776,0.752,0.0486,0.543,0.501
CC(C)(C)OC(=O)CC[C@]1(C(N)=O)N=C(c2ccc(OCCCO)cc2)O[C@H]1c1ccccc1,0.735,0.519 (inactive),0.256 (inactive),0.793 (inactive),3.74,0.152 (inactive),0.423,0.115,0.89,0.372,0.883,1.32,1.35,0.138 (inactive),1.36,0.555,-0.589,-0.188,-1.16,0.976
Cc1ccc(S[C@]2(C(=O)O)CC(=O)N(C(C)C)[C@@H]2c2ccc(CO)cc2)cc1,1.21,-1.54 (inactive),-0.916 (inactive),-0.963 (inactive),-0.634,1.66 (inactive),-0.0719,0.306,-0.229,-0.134,0.161,-0.11,0.34,-0.448 (inactive),0.224,-0.207,-0.468,0.147,0.0142,0.754
C=C(CCCC)/C(=C/C[C@H](OC(=O)c1ccncc1)c1ccc(OCCO)cc1)c1cc(C(=O)OC)ccc1OC,0.834,0.992 (inactive),-0.78 (inactive),-0.676 (inactive),1.27,0.987 (inactive),-0.187,-0.395,-0.0191,0.689,0.694,-0.172,-0.116,-1.14 (inactive),0.752,-0.139,0.053,0.14,0.204,1.29
